The campaign covered roughly 3,300 compounds. About 280 (8.5%) were called active. Many of the other results were omitted from the sample, so actives are more common in it than they were. Unmarked numbers belong to inactive results.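 The calls were made as follows: active = mean growth inhibition over the two runs of 50% or more; inactive = mean growth inhibition under 50%.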
Assay: A549 NSCLC cell proliferation inhibitors – ATP luminescence, human non-small cell lung line, primary screen (AID 371);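 also: compound exposure lasted 72 h before the ATP read; 0% = untreated cell signal and 100% = no luminescence left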
Conditions: at 10 µM, active compounds read high
For `CCOC(=O)[C@]1(C#N)[C@@H]2C=CC(C(C)=O)=CN2[C@@H](C(N)=O)[C@@H]1c1ccsc1`, the growth inhibition was 3.86%. `COc1ccc2c(c1)c(C(=O)O)c(C)n2CC(C)C` gave a growth inhibition of -2.88%. In the case of `CCN(CC)CCN=C(C)c1c(O)n(-c2ccccc2OC)c(=O)[nH]c1=O`, the growth inhibition is reported as -2.11%. In the case of `CCCCc1nc(N2CCNCC2)c(C#N)c2c1CSC(C)(C)C2`, the growth inhibition is reported as 92% (active). With `CC1(C)CC(n2[nH]c(=O)c3c2NC(=O)CSC3c2ccccc2)CCO1` (stereo not given) the growth inhibition was 3.92%. With `O=c1[nH]c2ccccc2n1C1CCN(CCCC(c2ccc(F)cc2)c2ccc(F)cc2)CC1` the growth inhibition was 93% (active). For `CCc1nc(N2CCNCC2)c(C#N)c2c1CSC(C)(C)C2`, the growth inhibition was 49.5%. For `CN1C[C@H](CNC(=O)OCc2ccccc2)C[C@@H]2c3cccc4c3c(cn4C)C[C@H]21`, the growth inhibition was 94.7% (active). Work on `CCN(CC)c1ccc(N=Cc2c(O)n(-c3cc(OC)ccc3OC)c(=O)[nH]c2=O)cc1` yielded a growth inhibition of 26.8%. For `C=CCOC(=O)C1=C(C)OC(N)=C(C#N)C12C(=O)N(CN1CCOCC1)c1ccccc12` (stereo not given), the growth inhibition was 0.76%. Work on `CC(=O)OC1N=C(c2ccccc2)c2ccccc2NC1=O` (stereo not given) yielded a growth inhibition of -5.27%. `O=c1[nH]c(=O)n(-c2cccc3ccccc23)c(O)c1C=NCCCn1ccnc1` showed a growth inhibition of -5.79%. Work on `COC(=O)C(O)(c1c[nH]c2ccccc12)C(F)(F)F` (stereo not given) yielded a growth inhibition of 0.63%. Molecule `CCCCCCn1c(O)c(C=NCCCn2ccnc2)c(=O)[nH]c1=O` has a growth inhibition of 7.84%. With `Nc1ncc(P(=S)(N2CCOCC2)N2CCOCC2)s1` the growth inhibition was 0.52%. For `COc1cccc(-n2c(O)c(C=NCCN3CCOCC3)c(=O)[nH]c2=O)c1`, the growth inhibition was -0.53%. In the case of `O=C(CN1CCN(CCO)CC1)Nc1ccc(Cl)cc1C(=O)c1ccccc1`, the growth inhibition is reported as 13.2%. Molecule `CC[C@@H](CO)NC(=O)[C@@H]1C=C2c3cccc4c3c(cn4C)C[C@H]2N(C)C1` has a growth inhibition of 4.84%. Work on `O=c1[nH]c2ccccc2n1CCCN1CCC(n2c(=O)[nH]c3cc(Cl)ccc32)CC1` yielded a growth inhibition of 6%. Molecule `CC1=NOC2(C)Nc3ncnn3C(c3ccccc3)C12` (stereo not given) has a growth inhibition of 6.33%.
